mHTT CaM bind = inhibitors of human mutant huntingtin-calmodulin interaction; 190,000 compounds, 3.6% hits; AlphaScreen His-mHTT/GST-CaM binding, luminescence; P42858; inhibition, % at 15 µM;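 further: 0% = both proteins with DMSO and 100% = one protein alone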
Pf apPOL inh = Pf-apPOL DNA polymerase inhibition; inhibition, % at 10 µM; Recombinant Pf-apPOL, molecular beacon fluorescence, 1.5 h; AID 1794808; 210,000 compounds, 0.25% hits
An asterisk follows results filed as active; i = inactive; . = no result given; ! = not confirmed by another sample. In the library only some 3.6% were active in any assay of this set; here they are far more common. No stated cut-off is given here; in the data, active means inhibition above about 50%; inactive means the rest.

SMILES | mHTT CaM bind | Pf apPOL inh
CC(=O)NC(c1ccc(C)cc1)c1ccc2cccnc2c1O (stereo not given) | 100* | -1
O=C(Cc1csc(NC(=O)c2ccc3c(c2)OCO3)n1)NCCc1c[nH]c2ccccc12 | 56* | -6
CC(C)c1noc(-c2cccnc2N2CCCN(Cc3ccc(Cl)cc3)CC2)n1 | -44 | -4
CC1=C(C(=O)Nc2ccc(Br)c(C)c2)C2(CCC(C)CC2)OC1=O (stereo not given) | 99* | 5
COc1cccc(NC(=O)Nc2nnc(-c3ccccc3I)s2)c1 | 7 | 1
Cc1cc2oc(=O)cc(-c3cc4ccccc4o3)c2cc1O | 6 | 3
Oc1c(C(Nc2ccccn2)c2ccc3c(c2)OCO3)ccc2cccnc12 (stereo not given) | 99* | -6
Cc1cc(C)c(S(=O)(=O)N2CCN(Cc3noc4ccccc34)CC2)cc1C | -15 | -2
CCOc1cc(C(=O)Nc2c3c(nn2-c2ccc(F)cc2)CSC3)cc(OCC)c1OCC | 7 | -4
O=C1C(=Cc2ccc(Cl)cc2)Oc2c1ccc(O)c2CN1CCCC1 | 23 | -37
N#C/C(=C\c1cn[nH]c1-c1ccccc1)S(=O)(=O)c1ccc(Cl)cc1 | 89* | 12
N#CC1=C(N)n2c(s/c(=C\c3ccc([N+](=O)[O-])cc3)c2=O)=C(C#N)C1c1ccc([N+](=O)[O-])cc1 (stereo not given) | 14 | -6
C(=Nc1c(-c2ccccc2)nc2n1CCS2)c1ccccc1 | 59* | -21
O=S(=O)(c1cc(F)ccc1F)N1CCc2nc(-c3ccc(F)cc3)ncc2C1 | -8 | 4
N#C/C(=C\c1ccc(-c2ccc3c(c2)C(=O)NC3=O)o1)c1nc2ncc(Br)cc2[nH]1 | 73* | -5
CCOc1cc(C(Nc2ccccn2)c2ccc3cccnc3c2O)ccc1O (stereo not given) | 100* | -12
CCOC(=O)c1ccc(NC(=O)CSc2ncnc3ccccc23)cc1 | 30 | 3
COc1cc2c(c(OC)c1[N+](=O)[O-])C=CC1(O2)N(C)c2ccccc2C1(C)C (stereo not given) | 32 | 3
O=C(c1ccncc1)N1CCCC2(C1)Nc1ccccc1NC2=NCc1ccccc1 (stereo not given) | 24 | 0
O=C1C2CCCN2C(c2ccccc2F)N1c1nccs1 (stereo not given) | -3 | -4
Cc1ccc(C(NC(=O)Cc2cc3ccccc3[nH]2)C(=O)Nc2ccc3c(c2)OCCO3)cc1 (stereo not given) | 53* | -5
COc1cc(C)c(S(=O)(=O)Nc2ccccn2)cc1C | -2 | 0
Cc1c(Cl)cccc1-c1ccc(C(=O)Nc2ccccn2)o1 | -4 | -16
Cc1cc2c(c(=O)[nH]1)C(=O)O/C2=C\c1ccc(I)o1 | 36 | -4
Cc1c(C(=O)Nc2c3c(nn2-c2ccc([N+](=O)[O-])cc2)CSC3)cccc1[N+](=O)[O-] | 3 | -6
SMILES | mHTT CaM bind | Pf apPOL inh
O=C(Nc1ccccc1Cl)N1CC2CCCN2c2ccccc21 (stereo not given) | 81* | -2
c1csc(C2=NN3C(C2)c2ccccc2OC3c2ccsc2)c1 (stereo not given) | 27 | -26
O=C(NCCC1=CCCCC1)C1CCN(C(=O)c2ccc(F)cc2)CC1 | 6 | -4
CCN(CC)c1nc(C)nc2sc(C(=O)Nc3cc(OC)ccc3OC)c(C)c12 | -4 | -3
COc1cc(OC)c2ccc(=O)oc2c1C(CCN1CCCCC1)c1ccc(N(C)C)cc1 (stereo not given) | 42 | -12
O=C(Nc1nnc(-c2ccc(F)cc2)o1)c1ccc(S(=O)(=O)N2CCCc3ccccc32)cc1 | -5 | -72
NC(=O)c1ccc(Oc2cccc(Oc3ccc(C(N)=O)cc3)c2)cc1 | -1 | 1
O=S1(=O)N=C(Nc2ccccc2O)c2ccccc21 | 0 | -5
Cc1cc(NS(=O)(=O)c2ccc(NC(=O)C(Cl)(Cl)Cl)cc2)nc(C)n1 | -5 | 86*
Oc1ccc(N2Cc3ccccc3C2)cc1 | 100* | -8
Cc1ccc(-n2ccnc(NC(=O)c3ccccn3)c2=O)cc1C | 89* | -16
COc1ccc(Br)cc1CNc1ccc2c(c1)OCO2 | 98* | -7
COCCN(Cc1ccncc1)C(=O)c1ccsc1 | -4 | 3
CCc1onc(C)c1C1CCCN1Cc1cn(CC)c2ccccc12 (stereo not given) | 0 | 1
CC(=O)Nc1ccccc1NC(=O)c1cccc([N+](=O)[O-])c1 | -2 | 1
Cc1cccc(CNC(=O)c2nn(C)c3c2CN(C(=O)CC(C)C)CC3)c1 | 49 | -4
COc1ccc(N2CC(C(=O)N(C)C(C)C)CC2=O)cc1 (stereo not given) | -1 | -4
Cc1ccc2ncn(C3CCN(C(=O)C(C)Oc4ccccc4)CC3)c2c1 (stereo not given) | 9 | -4
c1ccc(C2C3=C(CCCC3)Nc3nc4ccccc4n32)cc1 (stereo not given) | 100* | 0
O=C(Nc1c(-c2ccccc2)nc2ccccn12)c1ccc(Cl)c([N+](=O)[O-])c1 | 67* | -2
Cc1ccc2c(c1)N(c1ccc(Cl)cc1C)C=C(C#N)S2(=O)=O | -9 | 0
COc1ccc(-c2coc3cc(O)cc(C)c3c2=O)cc1 | -2 | -6
CCSc1nnc(-c2nn(C)c3c2CN(C(=O)c2cccc(OC)c2)CC3)n1C | 3 | 1
CC1(C)CC(=O)C2=C(C1)NC1=C(C(=O)c3ccccc31)C2c1ccc([N+](=O)[O-])o1 (stereo not given) | 55* | -3
C=CCSc1nnc(-c2ccccc2N)c(=O)[nH]1 | 99*! | -6
SMILES | mHTT CaM bind | Pf apPOL inh
COc1ccc(C=Nc2ccc(O)cc2)c(OC)c1 | 71* | -7
O=S(=O)(Cc1cccc(Cl)c1)N1CCC(CN2CCCCCC2)CC1 | -5 | 1
Cc1c(C)c2cc3c(-c4ccc(Cl)cc4)coc3cc2oc1=O | -1 | 91*
CN(C)c1ccc(C(NC(=O)Cc2ccccc2)c2ccc3cccnc3c2O)cc1 (stereo not given) | 41 | 0
O=C(CCCl)N1CCCC1c1nc2cc(-c3ccccc3)ccc2o1 (stereo not given) | 35 | -7
O=C1c2cccnc2C(=O)N1c1ccc(Cc2ccc(N3C(=O)c4cccnc4C3=O)cc2)cc1 | 80* | 8
CC(=O)Nc1nc2ccccc2n1CCN(C)C | -1 | 0
COc1cc(/C=C/c2nc3ccccc3c(=O)n2CCO)ccc1O | 7 | -10
COc1cccc(CN2CCc3c(cc(C(=O)NCc4cccnc4)n3C)C2)c1 | 9 | -5
COc1ccccc1NC(=O)C1CC(=O)N(CCc2c[nH]c3ccc(Cl)cc23)C1 (stereo not given) | 41 | 0
Cc1c(Cc2ccccc2)sc(NC(=O)C(F)(F)F)c1C(N)=O | 16 | 1
COC(=O)c1ccc(Cl)cc1NC(=O)N1CCN(C)c2ccccc21 | 48 | -3
COc1ccc(S(=O)(=O)N=C2C=C(Br)C(=O)C(Br)=C2)cc1 | 46 | -1
Cn1c(=O)c2c(-c3ccccc3)n(-c3ccccc3)cc2n(C)c1=O | 31 | 7
CCOc1ccccc1CNC(=O)C1CCCN(c2nccc(C)n2)C1 (stereo not given) | -8 | -2
O=[N+]([O-])c1cccc(N2COc3ccc(Cl)cc3C2)c1 | 54* | 1
COCCN=C1Nc2ccccc2NC12CCCN(C(=O)c1cc(-c3ccccc3)n[nH]1)C2 (stereo not given) | 67* | -4
N=C1S/C(=C\c2ccc(-c3ccccc3F)o2)C(=O)N1c1nccs1 | 27 | 1
O=[N+]([O-])c1cc(C(F)(F)F)ccc1N1CCc2ccccc21 | 95* | 1
CC(=O)C1=C(C)N2CCN=C2S1 | -4 | -5
O=C(c1ccc2c(c1)CCC(=O)N2Cc1ccccc1)N1CCCCC1 | 6 | -2

Screening data from PubChem.
